Common to all, as to test: NCI-60 one-dose screen, 48 h (100 = growth as untreated, 0 = no growth, -100 = all killed)
Details in all cases: 10 µM

The subject of test [1] is K-562 leukemia.
For test [2], the system named is MDA-MB-231 breast.
For test [3], the system named is RXF 393 renal.
In test [4] the test system is SF-268 CNS.
Test [5] has as its system SF-295 CNS.
Test [6] deals with SF-539 CNS.
In test [7] the test system is UACC-257 melanoma.
Test [8] has as its system M14 melanoma.
Test [9] has as its system HCT-15 colon.

This is part of a sample that, as a whole, favours compounds with a hit. Of some 83,000 tested, about 20% had one in any assay.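 Single-concentration screen, 48 h exposure, 96-well plates. Endpoint: percent growth. Below 10 = active.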 Unmarked numbers belong to inactive results. Calls of active or inactive are those of the source.

With `COc1ccc(-c2nc3sc(-c4ccc(OC)cc4)c(-c4ccc(OC)cc4)n3c2/C=C/c2ccc(C(C)C)cc2)cc1`, the growth in [1] is 105%; in test [2], 90.9%; in test [3], 92.4%; in test [4], 106%; in test [5], 96.6%; in test [6], 94.3%. Moreover, the growth in [7] was 95.6%; in test [8] it was 98.4%; in test [9] it was 92.5%.

On to `O=C(Nc1ccncc1)C(=O)c1cn(S(=O)(=O)c2ccc(F)cc2)c2ccccc12`, for which the growth is 9.29% (active) in [1]; 57.8% in test [2]; 68.1% in [3]; 47.9% in [4]; 61.3% in test [5]; 16.2% in [6]. Besides, the values for the growth in test [7], in [8] and in [9] were 49.1%, 14% and 23.1%, respectively.

Take `N=c1c2c(-c3ccccc3)c(-c3ccccc3)n(Cc3ccccc3)c2ncn1CCCO`: the growth in [1] was -0.624% (active); in test [2], 39%; in test [3], 12.7%; in test [4], 41.4%; in test [5] it was 88.3%; in test [6], 54.1%. Moreover, the growth in test [7] is -24.9% (active); in test [8], 43.4%; in test [9] it was 28.1%.

Regarding `CC(C)=CCc1ccc(O)c(=O)cc1C(C)C`, the growth in test [1] is 11.1%; in test [2], 52.4%; in test [3] it was 12.7%; in test [4], 13.7%; in [5] it was 8.22% (active); in test [6], 20%. Also, the growth in test [7] was 13.6%; in test [8], -16.8% (active); in test [9], 38.1%.

Regarding `CC(=O)c1cc(Br)ccc1O`, the growth in [1] is 103%; in test [2], 108%; in [3], 109%; in [4], 112%; in test [5], 95.3%; in [6], 97.1%. For the same compound, the growth is 113% in test [7], 104% in test [8] and 101% in test [9].

As for `O=C(Nc1ccncc1)C(=O)c1cn(S(=O)(=O)c2cccc3ccccc23)c2ccccc12`, the growth was 18.9% in test [1]; 74.6% in test [2]; 89.7% in [3]; 107% in test [4]; 52% in test [5]; 92.7% in [6]. Also, the figures for the growth in test [7], in test [8] and in test [9] were 89%, 82.7% and 65.7%, respectively.

For `CCCCCCCCCCCCCCCCN(C(C)c1ccccc1)S(=O)(=O)c1ccc(OC)c(N)c1` (stereo not drawn), the growth in test [1] is 89.9%; in test [2], 122%; in test [3] it was 131%; in [4], 108%; in [5] it was 116%; in test [6] it was 116%. Further, the growth in test [7] was 108%; in [8], 115%; in test [9] it was 115%.

As to `COc1ccc(/C=C/C(=O)Nc2ccc(-c3nc4ccc(OC)cc4s3)cc2)cc1`, the growth in [1] is 95.7%; in test [2], 111%; in test [3], 112%; in test [4], 116%; in test [5], 106%; in [6], 102%. In addition, the growth in test [7] is 111%; in test [8] it was 106%; in [9], 111%.

As for `COc1ccc(/C(=C2\O[C@@H]([C@H]3COC(C)(C)O3)[C@H]3OC(C)(C)O[C@@H]23)c2cc(OC)c(OC)c(OC)c2)cc1O`, the growth in [1] is 24.3%; in test [2] it was 43.9%; in test [3] it was 81.9%; in [4] it was 36.3%; in test [5], 85.2%; in test [6], 9.85% (active). The figures for the growth in test [7], in [8] and in test [9] were 107%, 7.95% (active) and 26.9%, respectively.

As to `COc1ccc(-c2nc3sc(C4CC4)nn3c2/C=C2/C(=O)Nc3ccc(OC)cc32)cc1`, the growth was 74.3% in test [1]; 58.4% in [2]; 63.9% in [3]; 75.8% in test [4]; 82.8% in test [5]; 25.1% in [6]. In addition, the results for the growth in test [7], in test [8] and in test [9] were 55.2%, 63.8% and 76.9%, respectively.

Regarding `CN1c2ccccc2[C@]2(Cc3ccccc3)Cc3ccccc3N[C@H]12`, the growth in test [1] is 92.1%; in test [2], 97.5%; in test [3], 112%; in test [4] it was 112%; in [5], 104%; in test [6] it was 105%. Moreover, the growth in test [7] was 111%; in [8], 104%; in [9], 96.3%.

Consider `CCN(CC)CCOc1nc2ccc(OC)cc2c2c1-c1ccc(OC)cc1C2=O`, for which the growth was -43.5% (active) in [1]; 20.5% in [2]; 4.4% (active) in test [3]; 17.3% in test [4]; -2.73% (active) in test [5]; 28.8% in [6]. In addition, the growth in [7] was -52.8% (active); in [8], -83.3% (active); in test [9] it was -59.4% (active).

As for `COc1ccc2c(c1)C(=O)c1c-2c(OCCN2CCCCC2)nc2ccc(OC)cc12`, the growth was 11.2% in test [1]; 66.5% in test [2]; 47.3% in test [3]; 28.1% in [4]; 2.81% (active) in test [5]; 20.9% in test [6]. Besides, the values for the growth in test [7], in test [8] and in [9] were 32.3%, 22.9% and 26.2%, respectively.

Take `O=C1OCC2=C1C(c1ccc(Cl)c(Cl)c1)c1cc3c(cc1N2CCO)OCCO3` (stereo not drawn): the growth in test [1] is 17.8%; in test [2] it was 26.6%; in test [3], 8.18% (active); in [4] it was 43.1%; in [5] it was -12.8% (active); in test [6], 2.76% (active). Further, the growth in test [7] was 59.9%; in test [8], 12.4%; in [9], 18.3%.

In the case of `Nc1nccc(Nc2ccccc2)n1`, the growth in test [1] is 102%; in test [2], 118%; in test [3], 112%; in test [4], 109%; in test [5], 104%; in test [6] it was 93.5%. Also, the growth was 95.8% in test [7], 108% in test [8] and 110% in test [9].

Take `CCN(CC)CCOc1nc2ccccc2c2c1-c1ccc(OC)cc1C2=O`: the growth is -17.8% (active) in test [1]; 10.7% in test [2]; 3.35% (active) in test [3]; -6.65% (active) in test [4]; -7.99% (active) in test [5]; 29.2% in test [6]. The results for the growth in test [7], in test [8] and in [9] were -18.8% (active), -53.3% (active) and 2.9% (active), respectively.

Consider `CCN(CC)CCOc1nc2cc(OC)c(OC)cc2c2c1-c1ccc(OC)cc1C2=O`, for which the growth in test [1] was 69.6%; in test [2], 92.4%; in test [3], 86.2%; in test [4], 44.3%; in [5], 29.6%; in test [6], 81.9%. For the same compound, the growth in test [7] is 101%; in [8], 85.9%; in [9], 81.4%.

In the case of `NC(=O)SCC(=O)Nc1ccc(S(N)(=O)=O)cc1`, the growth in test [1] was 108%; in test [2], 106%; in test [3], 99%; in test [4], 106%; in [5], 107%; in [6], 100%. The figures for the growth in test [7], in test [8] and in test [9] were 101%, 105% and 109%, respectively.

As to `O=C(Nc1ccncc1)C(=O)c1cn(S(=O)(=O)c2cc(Cl)cc(Cl)c2)c2ccccc12`, the growth in [1] was 28.5%; in [2], 63.6%; in test [3], 75%; in test [4] it was 94.3%; in test [5] it was 38.2%; in [6], 61.7%. Besides, the growth in test [7] was 69.8%; in test [8], 71.5%; in test [9], 69.5%.

In the case of `O=C(Nc1ccc(Cl)c(Cl)c1)Nc1c(Oc2ccc(Cl)c(Cl)c2)ccc(Cl)c1S(=O)(=O)O`, the growth in [1] was 9.98% (active); in [2], 39.5%; in test [3] it was -14.3% (active); in [4], 52.1%; in test [5], -27.2% (active); in test [6] it was 4% (active). For the same compound, the growth is 61.9% in test [7], 19.3% in test [8] and 39.6% in test [9].

For the compound `O=C1OCC2=C1C(c1cccc(Cl)c1)c1cc3c(cc1N2CCO)OCCO3` (stereo not drawn), the growth was 17.5% in test [1]; -3.22% (active) in [2]; 33.9% in test [3]; 23.1% in test [4]; -16.5% (active) in [5]; -3.57% (active) in [6]. Besides, the growth in test [7] is 44.6%; in test [8], 12.9%; in [9], 8.81% (active).

For `O=[N+]([O-])c1cccc(N=Cc2ccc3c(c2)OCO3)c1`, the growth was 100% in test [1]; 130% in [2]; 118% in test [3]; 114% in test [4]; 102% in [5]; 115% in [6]. Also, the values for the growth in test [7], in test [8] and in [9] were 102%, 97.7% and 122%, respectively.

As to `Cc1cc(C)c2c(n1)sc1c(Nc3ccc(Cl)cc3)ncnc12`, the growth in test [1] was 46.2%; in test [2], 32.1%; in test [3] it was 1.12% (active); in test [4] it was 0.138% (active); in test [5], 10.6%; in test [6], -49.5% (active). Moreover, the growth was 20.3% in test [7], -48.3% (active) in test [8] and 31% in [9].

Turning to `O=C1OCC2=C1C(c1cccc(Cl)c1)c1cc3c(cc1N2CCO)CCC3` (stereo not drawn), the growth in test [1] is 16.7%; in [2] it was -19.3% (active); in test [3] it was 34.3%; in [4] it was 13.9%; in test [5] it was -18.8% (active); in test [6], -5.32% (active). Moreover, the growth is 46% in test [7], 8.51% (active) in test [8] and 9.71% (active) in test [9].

With `O=C(NC(Cc1ccc(O)cc1)C(=O)N=Nc1c(O)[nH]c2ccccc12)c1ccccc1` (stereo not drawn), the growth is 107% in [1]; 110% in [2]; 108% in test [3]; 97.8% in [4]; 97.4% in [5]; 98.3% in [6]. The figures for the growth in test [7], in [8] and in test [9] were 97.5%, 94% and 103%, respectively.

Consider `O=C(/C(=C/c1ccccc1)CN1CCCCC1)c1ccccc1`, for which the growth is 2.9% (active) in [1]; -24.8% (active) in [2]; -77.6% (active) in test [3]; -9.79% (active) in test [4]; 38.6% in test [5]; -43.4% (active) in [6]. Also, the growth in [7] was -0.832% (active); in test [8], -48.4% (active); in test [9], -40.6% (active).

`COc1ccc2c(c1)sc1nc(-c3ccccc3)c(-c3ccsc3)n12`: the growth in test [1] is 13.8%; in test [2], 52.3%; in test [3], -13.3% (active); in test [4] it was 54.3%; in [5], -20% (active); in test [6], 2.07% (active). In addition, the values for the growth in test [7], in test [8] and in test [9] were 39.7%, 15.6% and 30.5%, respectively.

These data come from PubChem BioAssay (NCI).
